Activity calls are given as the source filed them. The calls were made as follows: active = hit-call score of the fitted dose curve at least 0.9, where 1 is the maximum; inactive = score below 0.9.

We go through 3 compounds from PubChem BioAssay (EPA / NIEHS).

What all share (settings): mRNA level, 48 h; actives raise or lower the signal
Read-out in one assay: MYC, MYC (gene 4609)
The experiment in a line: LTEA_HepaRG_MYC: Life Technologies and Expression Analysis (LTEA) Assay for MYC using HepaRG (AID 2283518). The procedure, abridged: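 Differentiated human HepaRG cells, plated 48 h then switched to serum-free induction medium, were exposed in duplicate for 48 h to 8-point half-log series up to 100 uM in 0.5% DMSO. MYC mRNA measured by qRT-PCR, normalized to ACTB/GAPDH/POLR2A.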

Read-out in assay [1]: matrix metalloproteinase-3 (MMP3), MMP3 (gene 4314)
The experiment in a line: LTEA_HepaRG_MMP3: Life Technologies and Expression Analysis (LTEA) Assay for matrix metalloproteinase-3 (MMP3) using HepaRG (AID 2283519). In a few lines:
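Human liver HepaRG cultures received chemicals (top concentration 100 uM, 0.5% DMSO) for 48 h in duplicate. MMP3 mRNA induction or loss was then assessed via TaqMan qRT-PCR with housekeeping-gene normalisation.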

Read-out in assay [2]: Paternally Expressed 10 (PEG10), PEG10 (gene 23089)
The assay can be described thus: LTEA_HepaRG_PEG10: Life Technologies and Expression Analysis (LTEA) Assay for Paternally Expressed 10 (PEG10) using HepaRG (AID 2283520). In a few lines: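 qRT-PCR read-out: PEG10 mRNA normalised to three housekeeping genes, fitted bidirectionally against 0.5% DMSO vehicle. HepaRG cells received test chemicals for 48 h in serum-free induction medium, 8 points, top 100 uM, half-log steps.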

Read-out in assay [3]: Nuclear factor NF-kappa-B p105 subunit (Homo sapiens) (UniProt P19838)
The experiment in a line: LTEA_HepaRG_NFKB1: Life Technologies and Expression Analysis (LTEA) Assay for Nuclear Factor Kappa B Subunit 1 (NFKB1) using HepaRG (AID 2283521).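 Also: TaqMan qRT-PCR transcript normalised to ACTB GAPDH and POLR2A housekeeping genes.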 The procedure, abridged:
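Differentiated human HepaRG cells in serum-free induction medium with 0.5% DMSO were exposed for 48 h to eight half-log concentrations, top 100 uM, in duplicate. NFKB1 mRNA measured by Fluidigm TaqMan qRT-PCR, normalised to ACTB, GAPDH and POLR2A; bidirectional fit versus DMSO.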

Read-out in assay [4]: Protein phosphatase 2A (PPP2R4), PTPA (gene 5524)
The assay can be described thus: LTEA_HepaRG_PPP2R4: Life Technologies and Expression Analysis (LTEA) Assay for Protein phosphatase 2A (PPP2R4) using HepaRG (AID 2283522). In a few lines:
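HepaRG, 48 h exposure, 8-pt half-log series from 100 uM, 0.5% DMSO vehicle, duplicates. Readout: PPP2R4 mRNA, Fluidigm qRT-PCR, housekeeping-normalized. Bidirectional curve fit vs DMSO baseline.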

Read-out in assay [5]: Phosphatase and tensin (PTEN), PTEN (gene 5728)
The experiment in a line: LTEA_HepaRG_PTEN: Life Technologies and Expression Analysis (LTEA) Assay for Phosphatase and tensin (PTEN) using HepaRG (AID 2283523). The procedure, abridged: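 Expression of PTEN is quantified in the human liver line HepaRG following two days of dosing (top concentration 100 uM, half-log dilutions, 0.5% DMSO). Values derive from bidirectional curve fitting relative to DMSO controls.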

Read-out in assay [6]: solute carrier (SLC22A1), SLC22A1 (gene 6580)
The assay can be described thus: LTEA_HepaRG_SLC22A1: Life Technologies and Expression Analysis (LTEA) Assay for solute carrier (SLC22A1) using HepaRG (AID 2283524). The procedure, abridged:
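Transcript induction or suppression of SLC22A1 in human HepaRG cultures is scored after 48 h chemical treatment, with DMSO (0.5%) as baseline for bidirectional fitting. Concentrations span eight half-log points topping at 100 uM.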

Read-out in assay [7]: Pyruvate Dehydrogenase Kinase 4 (PDK4), PDK4 (gene 5166)
The assay can be described thus: LTEA_HepaRG_PDK4: Life Technologies and Expression Analysis (LTEA) Assay for Pyruvate Dehydrogenase Kinase 4 (PDK4) using HepaRG (AID 2283525). The procedure, abridged: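 Eight-point, half-log concentration series (max 100 uM, 0.5% DMSO) applied to differentiated HepaRG cells for 48 h in duplicate. Endpoint: PDK4 mRNA induction or repression by qRT-PCR against DMSO baseline.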

Read-out in assay [8]: Nuclear factor erythroid 2-related factor 2 (Homo sapiens) (UniProt Q16236)
The assay can be described thus: LTEA_HepaRG_NFE2L2: Life Technologies and Expression Analysis (LTEA) Assay for Nuclear factor erythroid 2-related factor 2 (NFE2L2) Transcription Factor using HepaRG (AID 2283527).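 Also: TaqMan qRT-PCR transcript level normalised to ACTB GAPDH and POLR2A housekeeping genes.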 In a few lines: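 Human liver HepaRG line treated in duplicate for 48 h with an eight-point series topping at 100 uM. Gene expression of NFE2L2 by qRT-PCR, bidirectionally fitted against the vehicle control.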

Read-out in assay [9]: succinate dehydrogenase complex iron sulfur subunit B (SDHB), SDHB (gene 6390)
The assay can be described thus: LTEA_HepaRG_SDHB: Life Technologies and Expression Analysis (LTEA) Assay for succinate dehydrogenase complex iron sulfur subunit B (SDHB) using HepaRG (AID 2283528). The procedure, abridged:
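HepaRG cells (~100,000/well, plated 48 h) exposed in duplicate for 48 h in serum-free induction medium to 8-point half-log series from 100 uM in 0.5% DMSO; mRNA by qRT-PCR normalised to ACTB, GAPDH, POLR2A; bidirectional fit versus DMSO.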

Read-out in assay [10]: Signal transducer and activator of transcription 3 (Homo sapiens) (UniProt P40763)
The assay can be described thus: LTEA_HepaRG_STAT3: Life Technologies and Expression Analysis (LTEA) Assay for Signal transducer and activator of transcription (STAT3) using HepaRG (AID 2283529). In a few lines:
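In this transcriptional endpoint, HepaRG cultures receive test chemicals at up to 100 uM for 48 h, tested in duplicate. STAT3 mRNA is normalized to ACTB, GAPDH and POLR2A.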

Read-out in assay [11]: solute carrier (SLCO1B1), SLCO1B1 (gene 10599)
The assay can be described thus: LTEA_HepaRG_SLCO1B1: Life Technologies and Expression Analysis (LTEA) Assay for solute carrier (SLCO1B1) using HepaRG (AID 2283530). The procedure, abridged: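 Differentiated human HepaRG cells, plated 48 h, switched to serum-free induction medium and exposed in duplicate for 48 h to 8 half-log concentrations (top 100 uM) in 0.5% DMSO. SLCO1B1 mRNA by TaqMan qRT-PCR, normalized to ACTB/GAPDH/POLR2A.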

Read-out in assay [12]: sulfotransferase 2A1 (SULT2A1), SULT2A1 (gene 6822)
The assay can be described thus: LTEA_HepaRG_SULT2A1: Life Technologies and Expression Analysis (LTEA) Assay for sulfotransferase 2A1 (SULT2A1) using HepaRG (AID 2283531). In a few lines: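 Differentiated human HepaRG cells in serum-free induction medium were exposed for 48 h to eight half-log concentrations (top 100 uM, 0.5% DMSO). SULT2A1 mRNA was measured by qRT-PCR, normalized to ACTB, GAPDH and POLR2A, and fitted bidirectionally against DMSO.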

Read-out in assay [13]: Transforming Growth Factor (TGFA), TGFA (gene 7039)
The assay can be described thus: LTEA_HepaRG_TGFA: Life Technologies and Expression Analysis (LTEA) Assay for Transforming Growth Factor (TGFA) using HepaRG (AID 2283532). The procedure, abridged: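 Gene expression of TGFA was quantified by qRT-PCR after human HepaRG cells were treated for 48 h with test chemicals (eight concentrations, highest 100 uM, 0.5% DMSO). Activity in either direction was fitted relative to DMSO.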

Read-out in assay [14]: Transforming Growth Factor (TGFB1), TGFB1 (gene 7040)
The experiment in a line: LTEA_HepaRG_TGFB1: Life Technologies and Expression Analysis (LTEA) Assay for Transforming Growth Factor (TGFB1) Transporter using HepaRG (AID 2283533). The procedure, abridged: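 Differentiated human HepaRG cells in serum-free induction medium were exposed in duplicate for 48 h to eight concentrations (top 100 uM, half-log steps, 0.5% DMSO). TGFB1 mRNA was quantified by qRT-PCR, normalized to ACTB, GAPDH, POLR2A, and fitted bidirectionally against DMSO.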

Read-out in a further assay: TIMP1, TIMP1 (gene 7076)
The experiment in a line: LTEA_HepaRG_TIMP1: Life Technologies and Expression Analysis (LTEA) Assay for TIMP1 using HepaRG (AID 2283534).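 Also: TaqMan qRT-PCR signal normalized to ACTB GAPDH and POLR2A housekeeping genes.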 The procedure, abridged:
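Differentiated human HepaRG cells in serum-free induction medium were exposed 48 h to chemicals (8 half-log concentrations, top 100 uM, 0.5% DMSO). TIMP1 mRNA was quantified by TaqMan qRT-PCR, normalized to ACTB/GAPDH/POLR2A; bidirectional fit versus DMSO.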

Read-out in assay [15]: Tumor necrosis factor receptor 1 (TNFRSF1A), TNFRSF1A (gene 7132)
The experiment in a line: LTEA_HepaRG_TNFRSF1A: Life Technologies and Expression Analysis (LTEA) Assay for Tumor necrosis factor receptor 1 (TNFRSF1A) using HepaRG (AID 2283535). In a few lines: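 Differentiated human HepaRG cells were exposed in duplicate for 48 h in serum-free induction medium to eight concentrations (top 100 uM, half-log steps, 0.5% DMSO). TNFRSF1A mRNA was quantified by qRT-PCR, normalized to ACTB, GAPDH and POLR2A, then fitted bidirectionally against DMSO.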

Read-out in assay [16]: Thyroid Hormone Responsive (THRSP), THRSP (gene 7069)
The assay can be described thus: LTEA_HepaRG_THRSP: Life Technologies and Expression Analysis (LTEA) Assay for Thyroid Hormone Responsive (THRSP) using HepaRG (AID 2283536). In a few lines: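 Cell model: human HepaRG, approx. 100,000 cells/well, 0.5% DMSO vehicle. Exposure lasts 48 h; phenobarbital 1 mM serves as induction positive control. Gene expression is measured by qRT-PCR against three endogenous control genes.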

Read-out in assay [17]: UDP glucuronosyltransferase (UGT1A1), UGT1A1 (gene 54658)
The experiment in a line: LTEA_HepaRG_UGT1A1: Life Technologies and Expression Analysis (LTEA) Assay for UDP glucuronosyltransferase (UGT1A1) using HepaRG (AID 2283538). In a few lines:
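HepaRG, 48 h chemical exposure (top 100 uM, half-log 8-pt, 0.5% DMSO vehicle), duplicate wells; qRT-PCR (TaqMan, Fluidigm array) for UGT1A1 mRNA, housekeeping-normalized; bidirectional curve fit vs DMSO baseline.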

Sequence of Nuclear factor NF-kappa-B p105 subunit (Homo sapiens) (P19838 whole entry, looked up): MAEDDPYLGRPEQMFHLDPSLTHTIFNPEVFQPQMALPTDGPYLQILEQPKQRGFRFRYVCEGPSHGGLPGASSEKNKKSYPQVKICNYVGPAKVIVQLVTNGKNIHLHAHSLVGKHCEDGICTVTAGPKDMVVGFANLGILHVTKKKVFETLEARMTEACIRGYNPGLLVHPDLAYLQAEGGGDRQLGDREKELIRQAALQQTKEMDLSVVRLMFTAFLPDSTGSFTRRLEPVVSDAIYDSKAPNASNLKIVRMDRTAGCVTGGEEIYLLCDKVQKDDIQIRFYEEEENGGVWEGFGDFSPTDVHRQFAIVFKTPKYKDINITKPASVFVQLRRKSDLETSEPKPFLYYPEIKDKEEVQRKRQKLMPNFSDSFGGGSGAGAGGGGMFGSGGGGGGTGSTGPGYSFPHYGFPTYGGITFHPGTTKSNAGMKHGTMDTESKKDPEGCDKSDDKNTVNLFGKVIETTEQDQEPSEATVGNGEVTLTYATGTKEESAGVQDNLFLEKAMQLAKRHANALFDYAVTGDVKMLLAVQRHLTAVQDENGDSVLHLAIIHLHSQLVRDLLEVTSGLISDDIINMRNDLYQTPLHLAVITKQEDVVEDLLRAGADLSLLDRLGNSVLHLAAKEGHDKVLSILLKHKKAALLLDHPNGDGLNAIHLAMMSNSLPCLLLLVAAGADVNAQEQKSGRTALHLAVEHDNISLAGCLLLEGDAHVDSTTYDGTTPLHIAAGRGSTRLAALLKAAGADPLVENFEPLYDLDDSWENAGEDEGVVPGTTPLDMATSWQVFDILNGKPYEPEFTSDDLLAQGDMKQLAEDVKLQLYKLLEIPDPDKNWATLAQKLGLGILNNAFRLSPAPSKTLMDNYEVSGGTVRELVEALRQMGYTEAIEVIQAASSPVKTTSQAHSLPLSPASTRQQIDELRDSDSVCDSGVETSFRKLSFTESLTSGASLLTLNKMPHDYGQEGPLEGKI
Sequence of Nuclear factor erythroid 2-related factor 2 (Homo sapiens) (Q16236 whole entry, looked up): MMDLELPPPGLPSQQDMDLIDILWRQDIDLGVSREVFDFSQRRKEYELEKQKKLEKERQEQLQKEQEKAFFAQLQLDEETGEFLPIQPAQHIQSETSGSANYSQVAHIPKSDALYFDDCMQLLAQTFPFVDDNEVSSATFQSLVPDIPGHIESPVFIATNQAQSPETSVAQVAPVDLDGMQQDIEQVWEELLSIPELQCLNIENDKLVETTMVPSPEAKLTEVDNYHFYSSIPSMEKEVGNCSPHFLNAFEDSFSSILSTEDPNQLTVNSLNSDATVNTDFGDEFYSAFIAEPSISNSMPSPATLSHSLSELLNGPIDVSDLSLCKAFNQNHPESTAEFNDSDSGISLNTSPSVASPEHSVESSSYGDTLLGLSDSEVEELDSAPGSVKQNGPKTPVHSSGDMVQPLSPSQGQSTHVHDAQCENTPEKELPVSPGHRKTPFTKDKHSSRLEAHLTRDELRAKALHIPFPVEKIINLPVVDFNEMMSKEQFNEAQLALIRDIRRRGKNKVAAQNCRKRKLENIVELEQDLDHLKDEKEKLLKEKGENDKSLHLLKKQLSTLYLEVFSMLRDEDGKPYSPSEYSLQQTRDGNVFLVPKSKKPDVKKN
Sequence of Signal transducer and activator of transcription 3 (Homo sapiens) (P40763 whole entry, looked up): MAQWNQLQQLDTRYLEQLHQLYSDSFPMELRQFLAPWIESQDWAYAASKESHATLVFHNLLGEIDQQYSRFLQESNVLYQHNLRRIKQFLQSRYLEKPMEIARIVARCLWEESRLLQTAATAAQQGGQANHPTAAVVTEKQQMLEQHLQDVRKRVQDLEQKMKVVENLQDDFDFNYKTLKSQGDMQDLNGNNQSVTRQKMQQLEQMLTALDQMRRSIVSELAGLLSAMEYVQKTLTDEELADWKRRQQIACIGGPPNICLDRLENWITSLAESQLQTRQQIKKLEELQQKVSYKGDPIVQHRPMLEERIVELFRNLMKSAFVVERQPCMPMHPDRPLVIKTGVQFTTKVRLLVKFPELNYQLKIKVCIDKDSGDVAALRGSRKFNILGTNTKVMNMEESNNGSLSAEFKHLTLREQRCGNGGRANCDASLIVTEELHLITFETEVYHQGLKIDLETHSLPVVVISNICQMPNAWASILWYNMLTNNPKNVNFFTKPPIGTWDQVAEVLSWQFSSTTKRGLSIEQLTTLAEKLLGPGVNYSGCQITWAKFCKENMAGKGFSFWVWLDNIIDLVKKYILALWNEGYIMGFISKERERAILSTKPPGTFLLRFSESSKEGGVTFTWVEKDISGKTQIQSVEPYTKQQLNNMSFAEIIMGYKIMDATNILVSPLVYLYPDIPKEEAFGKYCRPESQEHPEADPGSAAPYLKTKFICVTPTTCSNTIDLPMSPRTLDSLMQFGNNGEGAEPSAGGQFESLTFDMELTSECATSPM

Consider `CC(C)CC(C)O` (stereo unspecified), for which the outcome in the assay with MYC, MYC (gene 4609) was “inactive”; in [1], “inactive”; in assay [2] it was “inactive”; in assay [3], “inactive”; in assay [4], “inactive”; in assay [5], “inactive”. Further, the result in assay [6], in [7], in assay [8], in assay [9], in assay [10] and in assay [11] was inactive. The outcome in assay [12] is “inactive”; in assay [13], “inactive”; in assay [14] it was “inactive”; with TIMP1, TIMP1 (gene 7076) it was “inactive”; in [15] it was “inactive”; in [16], “inactive”. In assay [17], the compound was called inactive.
Take `CCn1nc(C)c2c1C(=O)NCC(c1ccc(O)cc1)=N2`: the outcome with MYC, MYC (gene 4609) is “inactive”; in [1], “inactive”; in [2] it was “inactive”; in assay [3], “inactive”; in [4], “inactive”; in assay [5] it was “inactive”. Also, the result in [6], in assay [8], in assay [9], in assay [10], in assay [11] and in [12] was inactive. The outcome is “inactive” in [13]; “inactive” in assay [14]; “inactive” with TIMP1, TIMP1 (gene 7076); “inactive” in assay [15]; “inactive” in assay [16]. Further, the AC50 in assay [17] was 34.1 µM (active).
Consider `CCCCC(CC)C(=O)OCCOCCOCCOC(=O)C(CC)CCCC` (stereo unspecified), for which the outcome in the assay with MYC, MYC (gene 4609) was “inactive”; in assay [1], “inactive”; in [2], “inactive”; in assay [3], “inactive”; in assay [4], “inactive”; in assay [5], “inactive”. Also, the result in assay [6], in assay [7], in assay [8], in [9], in [10] and in [11] was inactive. Moreover, the outcome in assay [12] was “inactive”; in [13], “inactive”; in [14] it was “inactive”; in the assay with TIMP1, TIMP1 (gene 7076), “inactive”; in assay [16], “inactive”; in assay [17], “inactive”. Moreover, the AC50 in [15] is 78.2 µM (active).

The AC50 is the concentration at which the activity in the assay is half-maximal.
